Results published in the supplement of paper PMC8728848.
The entries come from a sample that favours the strongest signals as a whole.

Assays:
Experiment in all cases: glycan array binding signal (z-score within array); higher = stronger binding
Settings in all cases: glycan notation: IUPAC condensed, linker removed
Fuc(a1-2)Gal(b1-3)GlcNAc = target: Fuc(a1-2)Gal(b1-3)GlcNAc
Outline: (§1)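 Glycan array binding is given as a within-array Z-score, which can be read as non-binding when negative. The arrays, 3228 of them, came from the Consortium for Functional Glycomics database and were retained only where the protein sequence was available. Z-scores were averaged across arrays of the same protein sequence at different concentrations or buffers and across linkers.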

[1] = target: Fuc(a1-2)Gal(b1-4)GlcNAc(b1-2)Man(a1-3)[Fuc(a1-2)Gal(b1-4)GlcNAc(b1-2)Man(a1-6)]Man(b1-4)GlcNAc(b1-4)[Fuc(a1-6)]GlcNAc
Outline: as §1

[2] = target: Fuc(a1-2)Gal(b1-4)GlcNAc(b1-3)Gal(b1-4)GlcNAc(b1-2)Man(a1-3)[Fuc(a1-2)Gal(b1-4)GlcNAc(b1-3)Gal(b1-4)GlcNAc(b1-2)Man(a1-6)]Man(b1-4)GlcNAc(b1-4)GlcNAc
Outline: as §1

[3] = target: Fuc(a1-2)Gal(b1-4)GlcNAc(b1-3)[Fuc(a1-3)[Gal(b1-4)]GlcNAc(b1-6)]Gal(b1-4)Glc
Outline: as §1

[4] = target: Fuc(a1-2)Gal3S(b1-4)GlcNAc
Outline: as §1

[5] = target: Fuc(a1-2)[Gal(a1-3)]Gal(b1-3)GalNAc(b1-3)Gal(a1-4)Gal(b1-4)Glc
Outline: as §1

[6] = target: Fuc(a1-2)[Gal(a1-3)]Gal(b1-4)GlcNAc(b1-2)Man(a1-3)[Fuc(a1-2)[Gal(a1-3)]Gal(b1-4)GlcNAc(b1-2)Man(a1-6)]Man(b1-4)GlcNAc(b1-4)GlcNAc
Outline: as §1

[7] = target: Fuc(a1-2)[Gal(a1-3)]Gal(b1-4)GlcNAc(b1-3)GalNAc
Outline: as §1

[8] = target: Fuc(a1-2)[Gal(a1-3)]Gal(b1-4)[Fuc(a1-3)]GlcNAc(b1-3)GalNAc
Outline: as §1

[9] = target: Fuc(a1-2)[GalNAc(a1-3)]Gal(b1-4)GlcNAc(b1-3)[Fuc(a1-2)[GalNAc(a1-3)]Gal(b1-4)GlcNAc(b1-6)]GalNAc
Outline: as §1

[10] = target: Fuc(a1-2)[GalNAc(a1-3)]Gal(b1-4)GlcNAc(b1-6)GalNAc
Outline: as §1

[11] = target: Fuc(a1-2)[GalNAc(a1-4)]Gal(b1-4)GlcNAc
Outline: as §1

[12] = target: Gal(a1-3)Gal(b1-4)GlcNAc(b1-2)Man(a1-3)[Gal(a1-3)Gal(b1-4)GlcNAc(b1-2)Man(a1-6)]Man(b1-4)GlcNAc(b1-4)GlcNAc
Outline: as §1

[13] = target: Gal(a1-3)Gal(b1-4)[Fuc(a1-3)]GlcNAc(b1-2)Man(a1-3)[Gal(a1-3)Gal(b1-4)[Fuc(a1-3)]GlcNAc(b1-2)Man(a1-6)]Man(b1-4)GlcNAc(b1-4)GlcNAc
Outline: as §1

[14] = target: Gal(a1-3)[Gal(a1-4)]Gal(b1-4)GlcNAc
Outline: as §1

Gal(b1-3)GlcNAc = target: Gal(b1-3)GlcNAc
Outline: as §1

Gal(b1-3)GlcNAc(b1-2)Man = target: Gal(b1-3)GlcNAc(b1-2)Man
Outline: as §1

[15] = target: Gal(b1-3)GlcNAc(b1-3)Gal(b1-4)GlcNAc(b1-2)Man(a1-3)[Gal(b1-3)GlcNAc(b1-3)Gal(b1-4)GlcNAc(b1-2)Man(a1-6)]Man(b1-4)GlcNAc(b1-4)GlcNAc
Outline: as §1

[16] = target: Gal(b1-4)GlcNAc(b1-2)[Gal(b1-4)GlcNAc(b1-6)]Man(a1-6)[Gal(b1-4)GlcNAc(b1-2)Man(a1-3)]Man(b1-4)GlcNAc(b1-4)GlcNAc
Outline: as §1

[17] = target: Gal(b1-4)GlcNAc(b1-3)Gal(b1-4)GlcNAc(b1-3)Gal(b1-4)GlcNAc(b1-3)Gal(b1-4)GlcNAc(b1-3)Gal(b1-4)GlcNAc(b1-2)Man(a1-3)[Gal(b1-4)GlcNAc(b1-3)Gal(b1-4)GlcNAc(b1-3)Gal(b1-4)GlcNAc(b1-3)Gal(b1-4)GlcNAc(b1-3)Gal(b1-4)GlcNAc(b1-2)Man(a1-6)]Man(b1-4)GlcNAc(b1-4)GlcNAc
Outline: as §1

[18] = target: Gal(b1-4)GlcNAc(b1-6)[Gal(b1-3)]GalNAc
Outline: as §1

[19] = target: Gal(b1-4)GlcNAc(b1-6)[Gal(b1-4)GlcNAc(b1-3)]GalNAc
Outline: as §1

Gal(b1-4)GlcNAc6P = target: Gal(b1-4)GlcNAc6P
Outline: as §1

Gal3S(b1-3)GalNAc = target: Gal3S(b1-3)GalNAc
Outline: as §1

[20] = target: Gal3S(b1-4)[Fuc(a1-3)]GlcNAc6S
Outline: as §1

Gal6S(b1-3)GlcNAc6S = target: Gal6S(b1-3)GlcNAc6S
Outline: as §1

B1: PX9937A-bvu-521-23-521 (Bacteroides vulgatus) (protein)
chain: LDLAPEDYYGAGNFWKEASQPKAFMLGLHAQLRSYYDMFYTLGELRGGTQRVGTSSLNTSLNYADIRSQNISEDIPGISNWNGLYSPIMQVNHFIQEVENGCTFLDDATRSRYLGQAYGMRALYYFMLYRTFGGVPLITKVDILDGKPSADKFYVERATPEATMEFIKADINKSENYFGNNTSFDAYDWSRYATLMLKAEIYMWAAKVSITGFTATGATDLQTAKTALSGIIGHFELMDNFASIFSCDNKKNTEIIFAMPFIEGEASNDGGRFLYQDAVFLGQAYGRNGKVIEKDTLNLKGTGGVFRDEYTEDFWKTFKEGDSRRDATFMEYYMKNDNGTLSEFGCVMKKRIGTINSNDNRIYISDIPVYRYADALLMMAEIENGLNNPCASYINEVRKRAYGDTFEENKYTEGSYAENELAILQERDKEFVSEGKRWFDVLRMHDASGRSLVFSANANYPGTNPILGTEEAYKMLWPVNIGTLNVNPLLTQTPGYGKK
glycan array binding signal (z-score) (Fuc(a1-2)Gal(b1-3)GlcNAc): -0.251
glycan array binding signal (z-score) [1]: 0.307
glycan array binding signal (z-score) [2]: 0.158
glycan array binding signal (z-score) [3]: -0.083
glycan array binding signal (z-score) [4]: -0.223
glycan array binding signal (z-score) [5]: -0.525
glycan array binding signal (z-score) [6]: 0.549
glycan array binding signal (z-score) [7]: -0.367
glycan array binding signal (z-score) [8]: -0.237
glycan array binding signal (z-score) [9]: -0.334
glycan array binding signal (z-score) [10]: 0.027
glycan array binding signal (z-score) [11]: -0.319
glycan array binding signal (z-score) [12]: 0.763
glycan array binding signal (z-score) [13]: 6.91
glycan array binding signal (z-score) [14]: 2.4
glycan array binding signal (z-score) (Gal(b1-3)GlcNAc): -0.312
glycan array binding signal (z-score) (Gal(b1-3)GlcNAc(b1-2)Man): -0.189
glycan array binding signal (z-score) [15]: -0.279
glycan array binding signal (z-score) [16]: 4.26
glycan array binding signal (z-score) [17]: 2.53
glycan array binding signal (z-score) [18]: 6.72
glycan array binding signal (z-score) [19]: 0.459
glycan array binding signal (z-score) (Gal(b1-4)GlcNAc6P): 0.719
glycan array binding signal (z-score) (Gal3S(b1-3)GalNAc): -0.408
glycan array binding signal (z-score) [20]: -0.018
glycan array binding signal (z-score) (Gal6S(b1-3)GlcNAc6S): -0.386
